Bioassay records as filed in PubChem BioAssay.
The entries come from a sample that favours hits as a whole.
AmpC detergent: qHTS Inhibitors of AmpC Beta-Lactamase (assay with detergent); AmpC hydrolysis of nitrocefin, absorbance 480 nm, 0.01% Triton; Potency, µM (titrated, usually from 114 µM), most hits filed as inhibitors; 0.041% of 370,000 active; further: nearly all actives have a fitted effect of over 25% in size
Target sequence (P00811 whole entry, looked up): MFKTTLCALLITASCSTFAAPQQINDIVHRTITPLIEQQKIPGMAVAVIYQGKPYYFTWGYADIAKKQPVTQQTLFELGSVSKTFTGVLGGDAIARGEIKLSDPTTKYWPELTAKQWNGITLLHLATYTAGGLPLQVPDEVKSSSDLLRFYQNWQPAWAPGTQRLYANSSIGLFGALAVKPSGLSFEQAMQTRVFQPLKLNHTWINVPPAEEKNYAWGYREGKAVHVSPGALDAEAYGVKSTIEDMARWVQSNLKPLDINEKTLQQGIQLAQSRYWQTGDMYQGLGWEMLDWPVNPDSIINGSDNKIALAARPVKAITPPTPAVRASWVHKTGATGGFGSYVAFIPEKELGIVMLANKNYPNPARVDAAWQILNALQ
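20 mM phosphate pH 7.0 + 0.01% (detergent screen) or 0.0001% Triton X-100; 5.3 nM AmpC reagent; cpd preinc 15 min RT; nitrocefin (800 uM stock) to start; A480 q20 s × 4 min; Activity was normalised to no-enzyme and no-compound control wells.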
AmpC inh no detg: qHTS Inhibitors of AmpC Beta-Lactamase (assay without detergent) | AmpC nitrocefin hydrolysis, absorbance 480 nm, 0.0001% Triton | Potency, µM (top dose mostly 57.1 µM), actives largely listed as inhibitors | 0.52% of 330,000 active | AID 485341, 2010; further: nearly all actives have a fitted effect of over 20% in size
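AmpC (5.3 nM in the dispensed reagent) in 20 mM phosphate pH 7.0 with 0.01% (detergent screen) or 0.0001% Triton X-100 was preincubated with compounds for 15 min at room temperature. Nitrocefin was then added from an 800 uM solution, and hydrolysis was followed at 480 nm.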
SARS PLP yeast: qHTS of Yeast-based Assay for SARS-CoV PLP | S. cerevisiae expressing SARS-CoV PLpro, growth rescue | 0.19% of 330,000 active | Potency, µM (top dose mostly 32.9 µM), hits mostly activators; calls by dose curve; further: nearly all actives have a fitted effect of over 55% in size
AMA1-RON2 inh: qHTS for Inhibitors of AMA1-RON; Towards Development of Antimalarial Drug Lead: Primary Screen; Potency, µM (series often up to 58.2 µM), usual class: inhibitors; 0.2% of 360,000 active; AlphaScreen AMA1-biotinylated RON2 peptide binding; Plasmodium falciparum AMA1 (3D7) - RON2 peptide interaction; further: nearly all actives have a fitted effect of over 45% in size
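AMA1 (3D7) with his tag at 25 nM final met compounds first, then biotinylated RON2 peptide at 25 nM; detection used donor plus acceptor beads, 10 µg/mL apiece, read by AlphaScreen after 30 min at room temperature.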
CHX counter: Cycloheximide Counterscreen for Small Molecule Inhibitors of Shiga Toxin. cell reporter, cycloheximide protein synthesis inhibition counterscreen. max response, %. 12% of 300,000 active; in the data active means max response mostly above about 13%, no sharp cut-off; inactive means mostly below about 14%; further: read at 38.3 µM for the half of the compounds with a filed dose
Shiga inhibitor: A qHTS for Small Molecule Inhibitors of Shiga Toxin; Vero cells, Shiga toxin protein synthesis inhibition reporter; inhibition, % at 38.7 µM; 9.2% of 290,000 active; AID 2315, 2010; in the data active means inhibition mostly above about 28%, no sharp cut-off; inactive means mostly below about 43%
A number is an active result; – = inactive; ? = inconclusive; · = not tested or not shown; [ ] = another dose, or the depositor's remark. Unless noted, the call rests on the fitted dose curve; in most records, active means well fitted curve in the direction sought with a large enough effect; inconclusive means small, poorly fitted or top-dose-only effect, or another doubt; inactive means no such curve, though single readings can be large; an effect the other way counts as inactive or inconclusive.

SMILES	AmpC detergent	AmpC inh no detg	SARS PLP yeast	AMA1-RON2 inh	CHX counter	Shiga inhibitor
O=C(COC(=O)c1ccccc1[N+](=O)[O-])NCCCc1ccccc1	–	–	–	–	37.7	70.3
CC(=O)Nc1ccc(NS(=O)(=O)c2cc3c4c(c2)CC(=O)N4CCC3)cc1	–	·	·	·	·	·
CN(C(=O)CSc1nnc(-c2ccc(Cl)cc2)n1C)C1CCS(=O)(=O)C1 (stereo not given)	·	–	–	–	·	·
C#Cc1cccc(NC(=O)Cc2cccs2)c1	–	–	–	–	–	–
O=C(Nc1ccc(Cl)cc1)N1CCC(c2nc(-c3ccc(F)cc3)no2)CC1	–	–	–	–	35	53
COc1ccc(/C(C)=N/Nc2ccc(F)cc2F)c(O)c1	–	–	–	–	42	74
COCc1nc(-c2ccc(-c3ccc(C)cc3)nc2OC)no1	–	–	–	–	33.0	115.9
Cc1ccc(NC(=S)NC(=O)C2CC2)c(C)c1	–	–	–	–	34	64
CC1=NN(C(N)=S)C(=O)C1N=Nc1ccc(O)cc1 (stereo not given)	–	–	–	–	24	32
COc1ccc(NC(=O)Cc2c(F)cccc2Cl)cc1	–	–	–	–	31	62
COc1ccc2c(c1)CCc1c(C(=O)N3CCCc4ccccc43)noc1-2	–	–	–	–	27.1	–
Cc1onc(-c2c(Cl)cccc2Cl)c1NC(=O)NC1CCSC1 (stereo not given)	–	–	–	–	–	–
CC(=O)c1ccc(-n2ccnc2)cc1	–	–	–	–	–	–
O=C(Cc1ccccc1[N+](=O)[O-])NCCSCc1c(F)cccc1Cl	–	–	–	–	40	–
COc1ccc(N2CCN(C(=O)COC(=O)CCOc3cc(C)ccc3C)CC2)cc1	–	–	–	–	·	·
COc1ccc(C2=C(CC(=O)O)C(=O)CC2)cc1	–	–	–	–[2.32 µM]	–	–
COC1=C/C(=C/c2c(O)c(C#N)c3ccccn23)C=CC1=O	–	–	–	–	56	73
Cc1ccc2nc3ccc(N4CCCC4)nn3c(=O)c2c1	–	–	–	–	34.9	–
Cc1cc(=O)n2nc(-c3ccc(C(F)(F)F)cc3)sc2n1	–	–	–	–	33.4	–
CC(Cc1cccs1)NC(=O)Nc1ccc(F)cc1 (stereo not given)	–	–	–	–	50.1	–
Cc1ccc(-n2c(CNCc3ccc(F)cc3)nc3ccccc3c2=O)cc1	?	–	–	–	15	–
Cc1ccc(Oc2ccc(C(F)(F)F)cc2[N+](=O)[O-])c([N+](=O)[O-])n1	–	–	–	–	29.6	–
N#C/C(=C\c1cccnc1)C(=O)Nc1ccc(Cl)cc1	–	–	–	–	–	–
O=C(NC(=S)Nc1ccc2oc(=O)ccc2c1)c1ccccc1F	–	–	–	–	25	–
Cc1onc(-c2ccccc2)c1C(=O)Nc1nc(-c2ccccc2)cs1	–	–	–	–	31	96
SMILES	AmpC detergent	AmpC inh no detg	SARS PLP yeast	AMA1-RON2 inh	CHX counter	Shiga inhibitor
COc1ccc(N2C(=O)C(Cl)=C(Nc3c(C)n(C)n(-c4ccccc4)c3=O)C2=O)cc1	–	?	–	–	–	–
O=C(NCc1ccccn1)c1ccc(CNS(=O)(=O)c2cccc(C(F)(F)F)c2)cc1	–	–	–	–	–	–
O=C(NCC1CC1)Nc1cccs1	–	–	–	–	–	–
CCN(CC)C(=O)CSc1nnc2[nH]c(=O)cc(C)n12	–	·	·	·	·	·
Cc1nc2ccccc2c2nc(NC(=O)Cc3ccccc3)nn12	–	–	–	–	–	42
COC(=O)C1C(=O)c2c([nH]c(C(=O)OC3CCCCC3)c2C)CC1C (stereo not given)	–	–	–	–	31	42
CC(C)(C)c1ccc(C(=O)Nc2ccc(CN3CCS(=O)(=O)CC3)cc2)cc1	–	–	–	–	17	–
CCOc1ccc(CC(=O)Nc2cc(=O)n(C)c(=O)n2C)cc1	–	–	–	–	–	–
COc1ccc(Cl)cc1Nc1nc(-c2cccnc2)cs1	–	–	–	–	–	–
CCC(=O)Nc1cccc(-n2nnnc2SCC(=O)c2ccc(C)c(C)c2)c1	?	–	?	–	26	42
COc1ccc(-n2nnnc2C(C2CC2)N2CCC(n3c(=O)[nH]c4ccccc43)CC2)cc1 (stereo not given)	·	·	·	–	·	·
O=C(NCCc1ccc(F)cc1)c1cc2ccccc2oc1=O	–	–	–	–	–	–
CC(=O)n1c2ccccc2c2c1c1ccccc1n2C	–	–	–	–	–	–
COc1cc(C2Nc3cccc4cccc(c34)N2)cc(OC)c1O	–	32µM	–	–	–	–
CCOC(=O)C1CCN(C(=O)c2cc3ccc4cccnc4c3[nH]2)CC1	–	·	·	·	·	·
CCN(Cc1ccncc1)C(=O)c1cc(COc2c(C)cccc2C)on1	–	–	–	–	10.6	41.4
Cc1ccc(Nc2cc(C)nc(-c3ccccc3)n2)cc1	–	–	–	–	41.9	91.0
O=C(Nc1ccc(S(=O)(=O)Nc2nccs2)cc1)c1nn(-c2ccc(F)cc2)ccc1=O	–	10µM	–	–	–	–
CC(C)c1ccc(S(=O)(=O)N2CCC(C(=O)NCc3ccco3)CC2)cc1	?	–	–	–	·	·
O=C(CCNC(=O)c1ccccc1Cl)Nc1nc(-c2ccccc2Cl)cs1	–	–	–	–	21.9	–
Cc1cn2c(-c3ccc(Cl)cc3)nnc2s1	–	20µM	–	–	–	–
O=C(Nc1ccc(NC(=O)c2cccs2)cc1)c1ccc(Br)cc1	–	·	·	·	·	·
O=c1c(Cl)c(N2CCN(c3ccc(F)cc3)CC2)cnn1C12CC3CC(CC(C3)C1)C2	?	–	–	–	–	–
O=C(Nc1ccc(Br)cc1)c1cnc[nH]1	?	–	–	–	39.3	64.2
Cc1cccc(NS(=O)(=O)c2ccc3[nH]c(=O)cc(C(=O)OC(C)C(=O)Nc4ccc([N+](=O)[O-])cc4)c3c2)c1 (stereo not given)	?	?	–	–	–	–
SMILES	AmpC detergent	AmpC inh no detg	SARS PLP yeast	AMA1-RON2 inh	CHX counter	Shiga inhibitor
Cc1ccc(-c2cc(C(=O)Nc3ccc4c(c3)OCCO4)c3ccccc3n2)cc1	–	–	–	–	55	125
O=C(O)C(Cc1ccccc1)N1C(=O)c2cccc3cccc(c23)C1=O (stereo not given)	–	–	–	–	–	–
O=[N+]([O-])c1ccc(Nc2ccccn2)c([N+](=O)[O-])c1	–	–	–	–	–	–
Cc1ccc2nc(C(=O)O)c(C(=O)O)nc2c1	–	–	–	–	–	–
Nc1c2c(nc3ccccc13)CCCC2O (stereo not given)	·	·	·	–	·	·
Cc1cccc(NC(=O)c2cc3c(=O)n4ccccc4nc3s2)c1	–	–	–	–	–	–
